Measurements: PubChem BioAssay (EPA / NIEHS)
Where “and” joins values, the source holds several entries; their conditions need not be identical. Identical values can stand only once. Results filed as inconclusive are left out. The source holds several records for some structures; these can differ, active in one and inactive in another. Calls of active or inactive are those of the source. Rule for the calls, unless noted: active = hit-call score of the fitted dose curve at least 0.9, where 1 is the maximum; inactive = score below 0.9.

Assays:
[1] = read-out: Interleukin-1 alpha (IL1a), IL1A (gene 3552); experiment: BSK_LPS_IL1a: BioMAP Diversity Plus: LPS Assay for Interleukin-1 alpha (IL1a) Biomarker Activity (AID 2283080); details: primary human HUVEC with PBMC; actives raise or lower the signal
Outline: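 Human umbilical vein endothelial cells co-cultured with peripheral blood mononuclear cells were LPS-stimulated and exposed to test chemicals for 24 h. IL-1 alpha was quantified by ELISA, with bidirectional curve fitting against DMSO as the negative control and baseline.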

[2] = read-out: Monocyte Chemoattractant Protein-1 (MCP1), CCL2 (gene 6347); experiment: BSK_LPS_MCP1: BioMAP Diversity Plus: LPS Assay for Monocyte Chemoattractant Protein-1 (MCP1) Biomarker Activity (AID 2283081); details: primary human HUVEC with PBMC; actives raise or lower the signal;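 for AC50: secreted MCP-1 protein quantified by ELISA in culture supernatant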
Outline: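 HUVEC plus PBMC co-culture (human primary cells, LPS system) exposed to test chemical for 24 h; MCP-1 measured by ELISA. Bidirectional curve fitting against DMSO baseline; parallel SRB total-protein staining flags overt cytotoxicity.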

[3] = BSK_LPS_PGE2: BioMAP Diversity Plus: LPS Assay for Prostaglandin E2 (PGE2) Biomarker Activity (AID 2283082); details: primary human HUVEC with PBMC; actives raise or lower the signal;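 for AC50: secreted prostaglandin E2 measured by ELISA in LPS-stimulated co-culture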
Outline: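 Endpoint derived from bidirectional curve fitting versus DMSO of ELISA-measured PGE2 in LPS-stimulated human primary vascular co-culture (HUVEC with PBMC) harvested at 24 h.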

[4] = read-out: Macrophage colony-stimulating factor (MCSF), CSF1 (gene 1435); experiment: BSK_LPS_MCSF: BioMAP Diversity Plus: LPS Assay for Macrophage colony-stimulating factor (MCSF) Biomarker Activity (AID 2283083); details: primary human HUVEC with PBMC; actives raise or lower the signal
Outline: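 Human umbilical vein endothelial cells co-cultured with peripheral blood mononuclear cells were exposed to compound for 24 h. M-CSF levels were measured by ELISA, and bidirectional curve fitting used DMSO as the negative control and baseline.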

[5] = read-out: Tissue Factor, F3 (gene 2152); experiment: BSK_LPS_TissueFactor: BioMAP Diversity Plus: LPS Assay for Tissue Factor Biomarker Activity (AID 2283084); details: primary human HUVEC with PBMC; actives raise or lower the signal
Outline: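 Human umbilical vein endothelial cells co-cultured with peripheral blood mononuclear cells were dosed and stimulated with LPS. Cell-surface CD142 was quantified by ELISA at 24 h. Activity was fitted bidirectionally against DMSO baseline.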

[6] = read-out: Tumor necrosis factor (Homo sapiens) (UniProt P01375); experiment: BSK_LPS_TNFa: BioMAP Diversity Plus: LPS Assay for Tumour Necrosis Factor alpha (TNFa) Biomarker Activity (AID 2283085); details: primary human HUVEC with PBMC; actives raise or lower the signal
Outline: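 Primary human vascular co-culture of HUVEC and PBMC; TNFa ELISA 24 h after treatment, analysed as increase or decrease relative to DMSO control.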

[7] = read-out: Vascular cell adhesion molecule 1 (VCAM1), VCAM1 (gene 7412); experiment: BSK_LPS_VCAM1: BioMAP Diversity Plus: LPS Assay for Vascular cell adhesion molecule 1 (VCAM1) Biomarker Activity (AID 2283086); details: primary human HUVEC with PBMC; actives raise or lower the signal
Outline: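 Primary human vascular co-culture (umbilical vein endothelium plus PBMC) stimulated with LPS received chemical; 24 h later VCAM-1 was read by ELISA. Overt cytotoxicity was assessed by sulforhodamine B staining of parallel cultures at the same time point.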

[8] = read-out: CD38, CD38 (gene 952); experiment: BSK_SAg_CD38: BioMAP Diversity Plus: SAg Assay for CD38 Biomarker Activity (AID 2283087); details: primary human HUVEC with PBMC; actives raise or lower the signal
Outline: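 Fluorescence ELISA of cell-surface CD38 served as the read-out, with either increase or decrease fitted against DMSO controls. Cells were a human umbilical vein endothelium plus PBMC co-culture under SEB/TSST-1 stimulation, measured 24 h after dosing.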

[9] = read-out: CD69, CD69 (gene 969); experiment: BSK_SAg_CD69: BioMAP Diversity Plus: SAg Assay for CD69 Biomarker Activity (AID 2283089); details: primary human HUVEC with PBMC; actives raise or lower the signal
Outline: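 Values derive from bidirectional fitting relative to DMSO vehicle. Cells: umbilical vein endothelium plus peripheral blood mononuclear cells, treated 24 h before fluorescent ELISA for CD69.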

[10] = read-out: Monocyte Chemoattractant Protein-1 (MCP1), CCL2 (gene 6347); experiment: BSK_SAg_MCP1: BioMAP Diversity Plus: SAg Assay for Monocyte Chemoattractant Protein-1 (MCP1) Biomarker Activity (AID 2283090); details: primary human HUVEC with PBMC; actives raise or lower the signal
Outline: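 MCP-1 levels in the endothelial–PBMC SAg co-culture were quantified by ELISA at 24 h post-dosing; both increases and decreases versus DMSO scored. Cytotoxicity monitored by SRB total protein in parallel cultures.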

[11] = read-out: E-selectin (Homo sapiens) (UniProt P16581); experiment: BSK_SAg_Eselectin: BioMAP Diversity Plus: SAg Assay for Eselectin Biomarker Activity (AID 2283091); details: primary human HUVEC with PBMC; actives raise or lower the signal
Outline: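 HUVEC co-cultured with PBMC, compound dosed then read at 24 h; E-selectin measured by ELISA. Activity fitted bidirectionally against DMSO as negative control and baseline.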

[12] = read-out: Monokine induced gamma interferon (MIG), CXCL9 (gene 4283); experiment: BSK_SAg_MIG: BioMAP Diversity Plus: SAg Assay for Monokine induced gamma interferon (MIG) Biomarker Activity (AID 2283092); details: primary human HUVEC with PBMC; actives raise or lower the signal
Outline: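 Values reflect bidirectional fitting of ELISA-measured MIG against DMSO vehicle, taken 24 h after dosing of a co-culture of human umbilical vein endothelial cells and peripheral blood mononuclear cells.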

[13] = BSK_SAg_PBMCCytotoxicity: PBMC Cytotoxicity Assessment in the BioMAP Diversity Plus: SAg Assay (AID 2283093); details: primary human HUVEC with PBMC;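 note: PBMC viability measured as Alamar Blue reduction fluorescence at 546/580 nm; fitted both ways against DMSO so a hit may be loss or gain of signal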;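 for AC50: PBMC superantigen activated with SEB plus TSST-1 one hour after compound addition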
Outline: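 Compound added to 75,000 PBMC/well for 1 h; SEB and TSST-1 then added at 20 ng/mL final each; 90 h incubation; Alamar Blue 6 h; read 546/580 nm ex/em. Activity fitted bidirectionally relative to DMSO baseline.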

[14] = read-out: Interleukin-8 (IL8), CXCL8 (gene 3576); experiment: BSK_SAg_IL8: BioMAP Diversity Plus: SAg Assay for Interleukin-8 (IL8) Biomarker Activity (AID 2283094); details: primary human HUVEC with PBMC; actives raise or lower the signal
Outline: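 In this co-culture of human umbilical vein endothelium with peripheral blood mononuclear cells, IL-8 is assayed by ELISA at 24 h. DMSO serves as baseline for bidirectional curve fitting.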

[15] = BSK_SAg_Proliferation: Cell Proliferation Assessment in the BioMAP Diversity Plus: SAg Assay (AID 2283095); details: primary human HUVEC with PBMC;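 note: relative cell number as total protein by SRB absorbance in sub-confluent culture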
Outline: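 Readout is SRB-stained protein (560 nm) in a primary human HUVEC and PBMC co-culture; sub-confluent cultures are read at 96 h. Activity is fitted bidirectionally using DMSO as baseline.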

[16] = BSK_SAg_SRB: Viability Assessment in the BioMAP Diversity Plus: SAg Assay (AID 2283096); details: primary human HUVEC with PBMC;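 note: cells read one day after compound addition; hits may be either gain or loss of signal compared with DMSO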
Outline: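 Total protein by sulforhodamine B staining, 24 h after dosing, in HUVEC–PBMC co-culture; DMSO-referenced bidirectional fitting.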

[17] = read-out: CD40, CD40 (gene 958); experiment: BSK_SAg_CD40: BioMAP Diversity Plus: SAg Assay for CD40 Biomarker Activity (AID 2283088); details: primary human HUVEC with PBMC; actives raise or lower the signal
Outline: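 Human umbilical vein endothelial cells co-cultured with PBMC; CD40 levels measured by ELISA with fluorescence read-out 24 h after chemical dosing. Gain or loss of signal fitted bidirectionally against DMSO baseline.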

[18] = molecular target: human CYP19A1, CYP19A1 (gene 1588) (UniProt P11511); experiment: NVS_ADME_hCYP19A1: NovaScreen (NVS) CYP450-related Enzyme Activity (ADME) Assay for human CYP19A1 (AID 2283098; active = hit-call score of the fitted dose curve at least 0.9, where 1 is the maximum;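 for AC50: potency for inhibitors seen as loss of fluorescent enzyme signal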)
Chain of human CYP19A1, CYP19A1 (gene 1588) (P11511 whole entry, looked up): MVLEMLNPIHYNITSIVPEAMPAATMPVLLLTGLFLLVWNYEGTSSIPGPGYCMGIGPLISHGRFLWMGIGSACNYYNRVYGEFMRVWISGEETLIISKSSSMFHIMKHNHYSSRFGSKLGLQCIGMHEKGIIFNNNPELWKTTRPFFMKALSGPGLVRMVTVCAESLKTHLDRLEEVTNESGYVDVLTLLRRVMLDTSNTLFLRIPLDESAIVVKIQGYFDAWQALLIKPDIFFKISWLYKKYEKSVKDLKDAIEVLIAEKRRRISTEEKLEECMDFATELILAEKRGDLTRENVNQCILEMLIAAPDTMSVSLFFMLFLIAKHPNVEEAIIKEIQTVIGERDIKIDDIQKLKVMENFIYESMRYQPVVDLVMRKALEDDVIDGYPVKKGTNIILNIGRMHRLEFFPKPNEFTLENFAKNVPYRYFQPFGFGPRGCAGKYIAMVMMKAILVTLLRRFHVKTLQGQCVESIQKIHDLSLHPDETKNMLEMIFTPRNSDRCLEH
Outline: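 Biochem, cell-free; recombinant enzyme + specific substrate; fluorescence intensity at 0.5 h post-dose; 10 uM duplicate primary, conc. series for actives; acetonitrile = negative control/baseline; positive and negative controls on every plate.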

Measured: AC50

Chain of Tumor necrosis factor (Homo sapiens) (P01375 whole entry, looked up): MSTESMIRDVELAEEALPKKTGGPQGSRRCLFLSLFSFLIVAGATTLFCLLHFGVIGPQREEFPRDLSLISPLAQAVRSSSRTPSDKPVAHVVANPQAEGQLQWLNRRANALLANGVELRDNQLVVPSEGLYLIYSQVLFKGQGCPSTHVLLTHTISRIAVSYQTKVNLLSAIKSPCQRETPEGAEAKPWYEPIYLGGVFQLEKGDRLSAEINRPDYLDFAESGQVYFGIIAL
Chain of E-selectin (Homo sapiens) (P16581 whole entry, looked up): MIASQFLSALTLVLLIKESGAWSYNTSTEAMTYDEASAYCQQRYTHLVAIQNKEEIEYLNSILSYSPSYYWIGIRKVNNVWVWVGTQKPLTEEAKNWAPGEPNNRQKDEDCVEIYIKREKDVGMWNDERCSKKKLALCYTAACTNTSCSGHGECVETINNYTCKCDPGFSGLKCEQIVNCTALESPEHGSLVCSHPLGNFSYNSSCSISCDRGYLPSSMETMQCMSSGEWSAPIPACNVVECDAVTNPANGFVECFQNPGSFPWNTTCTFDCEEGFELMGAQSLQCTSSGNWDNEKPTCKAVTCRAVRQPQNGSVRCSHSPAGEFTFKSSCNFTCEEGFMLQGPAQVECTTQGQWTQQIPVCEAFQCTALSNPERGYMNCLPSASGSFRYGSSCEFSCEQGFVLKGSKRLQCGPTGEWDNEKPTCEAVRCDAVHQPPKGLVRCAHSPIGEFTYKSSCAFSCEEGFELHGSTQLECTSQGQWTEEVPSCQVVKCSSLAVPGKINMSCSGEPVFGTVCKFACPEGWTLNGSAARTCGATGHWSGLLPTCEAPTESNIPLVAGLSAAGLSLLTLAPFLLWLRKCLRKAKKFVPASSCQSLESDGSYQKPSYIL

CCCCCC1=CCCC1=O
inactive: [1] | [2] | [3] | [4] | [5] | [6] | [8] | [9] | [10] | [11] | [12] | [13] | [14] | [15] | [16]
active: [7] 24 µM

O=C(O)C(F)(F)C(F)(F)C(F)(F)C(F)(F)C(=O)O
inactive: [1] | [2] | [3] | [4] | [5] | [6] | [7] | [8] | [17] | [10] | [11] | [12] | [13] | [14] | [15] | [16]

C[N+](C)(C)CCCNS(=O)(=O)C(F)(F)C(F)(F)C(F)(F)C(F)(F)C(F)(F)C(F)(F)C(F)(F)C(F)(F)F
active: [1] 13.2 µM and 30 µM | [2] 36.4 µM | [3] 19.3 µM and 14.8 µM | [4] 46.7 µM and 52.8 µM | [5] 14.1 µM | [6] 41 µM and 28.3 µM | [7] 45 µM and 49.6 µM | [17] 30 µM | [13] 51.3 µM | [15] 46.5 µM | [16] 43.5 µM and 46.5 µM
inactive: [2] | [5] | [8] | [17] | [9] | [10] | [11] | [12] | [13] | [14] | [15]

O=C1CCCCCCCCCCC1
inactive: [1] | [2] | [3] | [4] | [5] | [6] | [7] | [8] | [10] | [11] | [12] | [13] | [14] | [15] | [16]

CCCCCCCCC(CO)CCCCCC (stereo unspecified)
inactive: [1] | [2] | [3] | [4] | [5] | [6] | [7] | [8] | [10] | [11] | [12] | [13] | [14] | [15] | [16]

CCCCCCCO
inactive: [1] | [2] | [3] | [4] | [5] | [6] | [7] | [8] | [10] | [11] | [12] | [13] | [14] | [15] | [16]

CC=C(C)C(C)=O
inactive: [1] | [2] | [3] | [4] | [5] | [6] | [7] | [8] | [10] | [11] | [12] | [13] | [14] | [15] | [16]

c1ccc2sc(SSN3CCOCC3)nc2c1
active: [4] 12.2 µM | [8] 20 µM | [13] 20 µM | [15] 8.5 µM
inactive: [1] | [2] | [3] | [5] | [6] | [7] | [10] | [11] | [12] | [14] | [16]

O=C(OCc1ccccc1)c1ccc(O)cc1
active: [18] 4.08 µM

CCOC(=O)/C=C\C(=O)OCC
inactive: [1] | [2] | [3] | [4] | [5] | [6] | [7] | [8] | [10] | [12] | [13] | [14] | [15] | [16]
active: [11] 20 µM

CCCCCCOC(=O)CCCCC(=O)OCCCCCC
inactive: [1] | [2] | [3] | [4] | [5] | [6] | [7] | [8] | [10] | [11] | [12] | [13] | [14] | [15] | [16]

CCOC(=O)C1=NN(c2ccc(Cl)cc2Cl)C(C)(C(=O)OCC)C1 (stereo unspecified)
inactive: [1] | [2] | [4] | [5] | [6] | [7] | [8] | [10] | [11] | [12] | [13] | [14] | [15] | [16]
active: [3] 8.97 µM

O=C(O)c1ccc2c(c1)C(=O)OC2=O
inactive: [18]

O=C(Oc1ccccc1)c1ccccc1C(=O)Oc1ccccc1
active: [8] 29.7 µM | [15] 20 µM
inactive: [1] | [2] | [3] | [4] | [5] | [6] | [7] | [10] | [11] | [12] | [13] | [14] | [16]

CCOC(=O)C1=NOC(c2ccccc2)(c2ccccc2)C1
inactive: [1] | [2] | [3] | [4] | [5] | [6] | [7] | [8] | [10] | [11] | [12] | [13] | [14] | [15] | [16]

c1ccc(Nc2cccc3ccccc23)cc1
active: [1] 34.1 µM and 34.7 µM | [2] 27.8 µM and 29.1 µM | [3] 2.88 µM and 2.19 µM | [4] 31.2 µM and 16.1 µM | [6] 31.6 µM and 29.9 µM | [7] 32.5 µM and 28.1 µM | [8] 30.4 µM and 31.1 µM | [10] 29.4 µM and 30.4 µM | [11] 31.8 µM and 33.5 µM | [13] 34.3 µM and 36.9 µM | [14] 31.1 µM and 30.7 µM | [15] 31.3 µM and 30.4 µM | [16] 28.7 µM and 30.3 µM
inactive: [5] | [12]

CC/C=C\CCOC(=O)c1ccccc1O
active: [1] 29.6 µM | [2] 32.8 µM | [4] 33 µM | [5] 33 µM | [6] 31.5 µM | [7] 37.9 µM | [8] 31 µM | [10] 28.5 µM | [11] 29.7 µM | [13] 33.3 µM | [15] 31.2 µM | [16] 30.7 µM
inactive: [3] | [12] | [14]
